The campaign covered roughly 74,000 compounds. About 1,100 (1.5%) were called active. About 5% were inconclusive and are not listed. Calls follow the shape of the dose curve; as a rule, active = well fitted inhibition curve with a large enough effect; inconclusive = small, poorly fitted or top-dose-only effect; inactive = no such curve, though single readings can be large or run the other way. What follows is part of a selection rich in actives, with near analogues and random picks from the rest. Where a call stands in place of a potency, no number is given.
Molecular target: Polyunsaturated fatty acid lipoxygenase ALOX15 (Homo sapiens) (UniProt P16050)
Sequence (P16050 whole entry, looked up): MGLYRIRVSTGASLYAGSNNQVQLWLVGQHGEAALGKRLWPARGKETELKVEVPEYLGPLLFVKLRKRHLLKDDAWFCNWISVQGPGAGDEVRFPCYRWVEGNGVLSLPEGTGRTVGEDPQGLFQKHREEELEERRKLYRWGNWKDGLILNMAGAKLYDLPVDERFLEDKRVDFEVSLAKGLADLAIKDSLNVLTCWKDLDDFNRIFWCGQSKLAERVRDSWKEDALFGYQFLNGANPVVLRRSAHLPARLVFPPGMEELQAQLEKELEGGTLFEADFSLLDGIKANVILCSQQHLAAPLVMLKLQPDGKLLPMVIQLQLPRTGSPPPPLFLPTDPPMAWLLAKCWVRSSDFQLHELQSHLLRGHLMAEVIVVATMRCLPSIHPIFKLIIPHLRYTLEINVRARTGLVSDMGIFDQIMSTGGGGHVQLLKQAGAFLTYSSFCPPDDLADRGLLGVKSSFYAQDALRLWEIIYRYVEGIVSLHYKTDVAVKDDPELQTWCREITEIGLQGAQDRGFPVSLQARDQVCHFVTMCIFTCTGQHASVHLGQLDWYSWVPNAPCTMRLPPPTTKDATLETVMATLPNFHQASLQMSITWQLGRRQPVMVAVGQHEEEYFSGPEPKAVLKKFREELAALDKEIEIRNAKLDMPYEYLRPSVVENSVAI
Test: qHTS Assay for Inhibitors of 15-hLO (15-human lipoxygenase); also: nearly all actives have a fitted effect of over 55% in size
Settings: purified 15hLO-1, xylenol orange hydroperoxide absorbance; series mostly up to 57.1 µM
From the text: Assay Overview: NIH Molecular Libraries Screening Centers Network [MLSCN] NIH Chemical Genomics Center [NCGC] MLSCN Grant: MH081283-01A1 PI Name: Holman, T.R., University of California, Santa Cruz Human lipoxygenase 15hLO-1 is a member of the closely related lipoxygenase family of enzymes which catalyze the site-specific oxidation of arachidonic acid to various hormone precursor molecules and as such is a candidate for drug development in a variety of disease areas, such as cancer and inflammation. Inhibition of 15hLO-1 activity was screened by utilizing arachidonic acid as a substrate. The extent of hydroperoxide product formation was measured by a secondary chromogenic reaction in which xylenol orange (XO, Sigma-Aldrich, cat. number 39,818-7) reacts with the ferric ions produced from the reaction between the hydroperoxide and ferrous ions. The Fe(III)-XO complex is characterized with red-shifted absorbance at 560 nm. A purified preparation of human 15hLO-1 was supplied by Professor Ted Holman, University of California, Santa Cruz.
Assay Protocol: Buffer: 25 mM Hepes pH 7.5, 0.01% Triton X-100. Reagents/Controls: Buffer in columns 3 and 4 as negative control (no enzyme). Substrate solution: 50 uM arachidonic acid (Sigma-Aldrich, St. Louis, MO) final concentration dispensed throughout the plate. Enzyme: 40 nM 15hLO-1 final concentration in columns 1, 2, 5-48. Column 1 is neutral (100% activity). Column 2 contained pin-transferred titration of NDGA (nordihidroguaiaretic acid, Sigma-Aldrich, N 5023, top concentration 10 mM in DMSO, then 1:2 dilution in duplicate). (Dilution factor: 23 nL into 4 uL.) Chromogenic detection reagent (divalent iron/xylenol orange, Fe-XO): 200 uM xylenol orange plus 300 uM ferrous ammonium sulfate prepared freshly in 50 mM sulfuric acid. Assay Steps: Three uL of enzyme were dispensed to 1536-well Greiner black clear bottom plates. Compounds and controls (23 nL) were transferred via Kalypsys PinTool. The plates were incubated for 15 min at room temperature, and then 1 uL of substrate solution was added to start the reaction. After room temperature incubation for 6 minutes, 4 uL of Fe-XO solution was added to each well followed by a short spin (1000 rpm, 15 sec) and the plates were then incubated for 30 min. The absorbance at 405 and 573 nm were measured using ViewLux (Perkin-Elmer) High-throughput CCD imager and absorbance protocol settings. The 573-to-405 absorbance ratio was used to compute reaction progress.
Potency is read from the fitted curve at half-maximal effect.

| Compound | activity change, negative = inhibition | Potency |
| --- | --- | --- |
| CN(C)CCc1c[nH]c2ccc(Cn3cncn3)cc12 | inactive | – |
| COCn1c(COc2ccccc2)nc2ccccc21 | -9.11% [at 11.4 µM] (inactive) | – |
| CCOCCCN1C(=O)CN(C2CCCCC2)C(=O)C1c1ccc(OCC)c(OC)c1 (configuration not stated) | inactive | – |
| CC(C)=CCC/C(C)=C/CC/C(C)=C/CC/C(C)=C/CO | inactive | – |
| CC(C)N(CCNC(=O)c1ccc(-n2c(=O)c(=O)[nH]c3ccccc32)cc1)C(C)C | inactive | – |
| N#Cc1c(N)sc2c1CCN(C(=O)OCc1ccccc1)C2 | – | 15.8 µM (active) |
| C[C@@H]1O[C@@H](OC[C@H]2O[C@@H](Oc3c(-c4cccc(O)c4O)oc4cc(O)cc(O)c4c3=O)[C@H](O)[C@@H](O)[C@@H]2O)[C@H](O)[C@H](O)[C@H]1O | inactive | – |
| C=CCn1c(=O)c2ccccc2n2c(SCC(=O)N3CCCc4ccccc43)nnc12 | inactive | – |
| CC(C)(O)CCC(O)[C@@](C)(O)C1CC[C@]2(O)C3=CC(=O)C4CC(O)C(O)C[C@]4(C)C3CC[C@]12C (some centres not stated) | inactive | – |
| N#Cc1ccccc1-n1c(N)c(C(=O)N2CCCC2)sc1=S | – | 20 µM (active) |
| N#CC1=C(N)Oc2c(sc3ccccc23)C1c1ccco1 (configuration not stated) | – | 3.98 µM (active) |
| COc1ccc(/C=C/NC(=O)c2ccc(OC)cc2)cc1 | -5.84% [at 11.4 µM] (inactive) | – |
| CC(C)OC(=O)C(C#N)c1nc2ccccc2nc1N1CCN(Cc2ccccc2)CC1 (configuration not stated) | inactive | – |
| N#CC(C(=O)c1ccc(S(=O)(=O)N2CCCCCC2)cc1)c1nc2ccccc2[nH]1 (configuration not stated) | inactive | – |
| Cc1ccc(C2CC(c3cccc(C)c3)n3nc(N)nc3N2)cc1 (configuration not stated) | inactive | – |
| Cc1csc(-c2nc3ccccc3n2C)n1 | inactive | – |
| COC(=O)CSC1=C(C#N)C(c2ccccc2OC)C(C(=O)OC)C(=O)N1 (configuration not stated) | -4.29% [at 11.4 µM] (inactive) | – |
| Cc1cccc(C(=O)O)c1[N+](=O)[O-] | inactive | – |
| Cc1cccc(-c2cc(=O)c3cc(C)ccc3o2)c1 | inactive | – |
| COc1ccc(C2CC(=O)c3c(O)cc(OC4OC(COC5OC(C)C(O)C(O)C5O)C(O)C(O)C4O)cc3O2)cc1O (configuration not stated) | inactive | – |
| CN1CCN(c2ccc(NC(=O)COc3ccc(Cl)cc3Cl)cc2)CC1 | inactive | – |
| CCC(CCC(C)C1CCC2C3CC=C4CC(O)CC[C@@]4(C)C3CC[C@@]12C)C(C)C (some centres not stated) | inactive | – |
| CC(C)[C@H]1CC[C@@H](C)C[C@H]1O | 14.8% [at 25.6 µM] (inactive) | – |
| Cc1c(NC(=O)c2cccnc2)c(=O)n(-c2ccccc2)n1C | inactive | – |

| Compound | activity change, negative = inhibition | Potency |
| --- | --- | --- |
| CCc1ccc2oc(-c3ccc(N)cc3)nc2c1 | inactive | – |
| C[C@H]1CC[C@H](C(=O)O)N[C@@H]1c1ccc(C#Cc2ccccc2)cc1 | -4.38% [at 11.4 µM] (inactive) | – |
| CC1O[C@@H](Oc2c(-c3ccc(O)c(O)c3)oc3cc(O)cc(O)c3c2=O)C(O)C(O)C1O (some centres not stated) | inactive | – |
| O=C(NCCc1ccc2c(c1)OCCO2)c1cc2ccccc2o1 | inactive | – |
| Cc1cnc(CNc2cc(-c3c(C)noc3C)ncn2)cn1 | inactive | – |
| CC1(C)OC(C(O)(c2ccccc2)c2ccccc2)C(C(O)(c2ccccc2)c2ccccc2)O1 (configuration not stated) | 14.5% [at 11.4 µM] (inactive) | – |
| CC[C@@H]1Cc2cc(O)ccc2C2=C1c1ccc(O)cc1C[C@H]2CC | – | 10 µM (active) |
| O=C(O)c1ccc(Cl)c(S(=O)(=O)Nc2ccccc2Cl)c1 | inactive | – |
| O=C1[C@H]2[C@H]3[C@H](O)[C@H](O)C/C(=N/OCc4ccccc4)[C@H]3CC[C@@H]2C(=O)N1Cc1ccccc1 | 6.17% [at 11.4 µM] (inactive) | – |
| COC(=O)Nc1c(C)n(C)n(-c2ccccc2)c1=O | inactive | – |
| CC/C=C/C/C=C/C/C=C/CCCCCCCC(=O)OCC | – | 2.51 µM (active) |
| Cc1c(O)cc(O)c2c(=O)c(-c3ccc(O)cc3)coc12 | inactive | – |
| CCC1=C/C(=C\c2ccc3c(c2)OCO3)C(=O)S1 | – | 25.1 µM (active) |
| CC(C)c1ccc2c(c1)c(SC(C)(C)C)c(CC(C)(C)C(=O)O)n2Cc1ccc(Cl)cc1 | – | 12.6 µM (active) |
| c1ccc(Oc2ccccc2)cc1 | inactive | – |
| C=C1C(=O)C23C(O)C1CCC2[C@]12COC3(O)C(O)C1C(C)(C)CC[C@H]2O (some centres not stated) | inactive | – |
| COc1ccc(C(=O)n2nc(-c3ccc(C)cc3)nc2N)cc1OC | inactive | – |
| CCCCn1c(SCC(=O)NCC2CCCO2)nc2ccc(N3CCOCC3)cc2c1=O (configuration not stated) | – | 12.6 µM (active) |
| C=CCn1c(CSc2nc3ccccc3s2)nnc1SCC(=O)NCc1ccco1 | inactive | – |
| CCCSC1=C(C#N)C(c2ccccc2C)C(C(=O)OC)C(=O)N1 (configuration not stated) | – | 12.6 µM (active) |
| COc1cc(OC)c2c(c1Cl)OC1(C2=O)C(O)=CC(=O)CC1C (configuration not stated) | inactive | – |
| COc1ccc(C(=O)n2nc(-c3ccc(Cl)cc3)nc2N)cc1OC | inactive | – |
| CC1=C(/C=C/C(C)=C/C=C/C(C)=C/C=C/C=C(C)/C=C/C=C(C)/C=C/C2=C(C)CCCC2(C)C)C(C)(C)CCC1 | inactive | – |

— PubChem BioAssay AID887 (National Center for Advancing Translational Sciences (NCATS), 2007)
